The values that follow come from the supplement of paper PMC10600219.

SMILES strings stand for the structures. Counter-ions that a name gives are not always drawn. Whole data set: some 2,800 compounds, median “cell viability relative to vehicle” near 0.98, cut for the lowest 2% near 0.45. The list comes from a sample in which the lowest values are over-represented; it also holds similar structures and randomly drawn compounds.

The assay has as its system NCI-H2228 alectinib-DTP. In words: cell viability relative to vehicle (fraction of vehicle); NCI-H2228 is an ALK-positive lung cancer line and DTP means drug-tolerant persister; higher = less growth inhibition. The conditions noted are these: 100 nM; treatment time 6 days. The essentials:
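Each value is viability relative to vehicle-treated cells, measured as ATP with the CellTiter-Glo 3D Cell Viability Assay. Parental NCI-H2228 cells and drug-tolerant persisters (1000 nM targeted drug, 13 days) in 384-well plates received the 3114-agent TargetMol anti-cancer compound library at 100 nM, or DMSO, and were read 6 days later.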
`CC(C)[C@]12O[C@H]1[C@@H]1O[C@]13[C@]1(O[C@H]1C[C@H]1C4=C(CC[C@@]13C)C(=O)OC4)[C@@H]2O` [Triptolide] returned a cell viability of 0.133.

With `CCCC(C)(C)c1ccc2c(c1)OC(C)(C)[C@@H]1CC=C(C)C[C@@H]21`, the cell viability was determined as 0.862. The compound `Cc1ccc(/N=C/N(C)/C=N/c2ccc(C)cc2C)c(C)c1` [Amitraz] returned a cell viability of 0.902.

`COc1ccc2c(c[n+](C)c3c4cc5c(cc4ccc23)OCO5)c1OC` [Chelerythrine] had a cell viability of 1.03.

`COc1ccc2c(c[n+](C)c3c4cc5c(cc4ccc23)OCO5)c1OC` [Chelerythrine chloride] had a cell viability of 1.04. Regarding `CC(=O)O[C@H]1C(=O)[C@@]2(C)[C@H]([C@H](OC(=O)c3ccccc3)[C@]3(O)C[C@H](O)C(C)=C1C3(C)C)[C@]1(OC(C)=O)CO[C@@H]1C[C@@H]2O` [Baccatin III], the cell viability came to 1. The same measure for `C/C(=C\c1csc(C)n1)[C@@H]1C[C@@H]2O[C@]2(C)CCC[C@H](C)[C@H](O)[C@@H](C)C(=O)C(C)(C)[C@@H](O)CC(=O)O1` [Epothilone B]: 0.433. `C/C(=C\c1csc(C)n1)[C@@H]1C[C@@H]2O[C@@H]2CCC[C@H](C)[C@H](O)[C@@H](C)C(=O)C(C)(C)[C@@H](O)CC(=O)O1` [Epothilone A]: the cell viability came to 0.529. With `C[C@@H]1C(=O)O[C@H]2[C@H](O)[C@@]34O[C@@H]5OC(=O)[C@H](O)[C@@]56[C@H](C(C)(C)C)[C@H](O)C(OC3=O)[C@]64[C@@]12O` (stereo partly specified) [Ginkgolide C] the figure was 0.969; with `C/C=C/c1cc(OC)c(OC)cc1OC` [alpha-Asarone], 0.92. With `NC[C@H](CC(=O)O)c1ccc(Cl)cc1` [(R)-baclofen] the figure was 1.07. For the compound `NCCc1c[nH]c2ccccc12` [Tryptamine], the cell viability came to 1.12. The same measure for `NCCCNCCCN` [Bis(3-aminopropyl)amine]: 0.833; for `CC(=O)O[C@H]1C[C@H](O[C@H]2[C@@H](O)C[C@H](O[C@H]3[C@@H](O)C[C@H](O[C@H]4CC[C@@]5(C)[C@H](CC[C@@H]6[C@@H]5C[C@@H](O)[C@]5(C)[C@@H](C7=CC(=O)OC7)CC[C@]65O)C4)O[C@@H]3C)O[C@@H]2C)O[C@H](C)[C@H]1O[C@@H]1O[C@H](CO)[C@@H](O)[C@H](O)[C@H]1O` [Lanatoside C]: 0.49. The same measure for `CO[C@H]1C[C@H](O[C@H]2CC[C@]3(C)[C@H]4CC[C@]5(C)[C@@H](C6=CC(=O)OC6)CC[C@]5(O)[C@@H]4CC[C@]3(O)C2)O[C@H](C)[C@H]1O[C@@H]1O[C@H](CO)[C@@H](O)[C@H](O)[C@H]1O` [Periplocin]: 0.443; for `CCC(C)C(=O)O[C@@H]1[C@@H](OC(C)=O)[C@]2(C)[C@H](C(C)=O)CC[C@@]23O[C@]32CC[C@H]3C[C@@H](O[C@H]4C[C@@H](OC)[C@H](O[C@@H]5O[C@H](C)[C@@H](O)[C@@H](OC)[C@H]5O)[C@@H](C)O4)CC[C@]3(C)[C@@H]12` (stereo partly specified) [Tenacissoside H]: 1.14; for `NCC(CC(=O)O)c1ccccc1` (stereo unspecified) [Phenibut]: 1.03. With `COc1ccc2c(c1O)-c1c(OC)c(OC)cc3c1[C@H](C2)N(C)CC3` [(+)-Isocorydine hydrochloride] the figure was 0.9. `CCC12C=CCN3CC[C@@]4(c5ccc(OC)cc5N(C)[C@H]4[C@@](O)(C(=O)OC)[C@@H]1OC(C)=O)[C@@H]32` (stereo partly specified) [Vindoline] displayed a cell viability of 1.1. The same measure for `N#CC(C#N)=Cc1ccc([N+](=O)[O-])c(O)c1`: 1.05.

Turning to `C[C@H]1CCC/C=C/[C@@H]2C[C@H](O)C[C@H]2[C@H](O)/C=C/C(=O)O1` [Brefeldin A], the cell viability is 0.0894. With `C[C@H]1C(=O)O[C@@H]2CCN3CC=C(COC(=O)[C@](C)(O)[C@]1(C)O)[C@H]23` [Monocrotaline] the figure was 0.941; with `C[N+]1([O-])[C@@H]2CC(OC(=O)[C@H](CO)c3ccccc3)C[C@H]1[C@@H]1O[C@@H]12` (stereo partly specified) [Scopolamine N-oxide HBr], 1.07. With `C[C@@H]1CCC=C2C(=O)C[C@H]3OOC(C)(C)[C@H]3[C@]21C` [Nardosinone] the figure was 0.941; with `COc1ccc2c(c1)[nH]c1c(C)nccc12` [Harmine], 0.801; with `Nc1ncnc2c1ccn2[C@@H]1O[C@H](CO)[C@@H](O)[C@H]1O` [Tubercidin], 0.389. With `CC(=O)Nc1ccc(OC[C@](C)(O)C(=O)Nc2ccc([N+](=O)[O-])c(C(F)(F)F)c2)cc1` [Andarine] the figure was 0.917; with `C[C@H](CS(C)(=O)=O)n1ccc2c(C(F)(F)F)c(C#N)ccc21`, 1.09; with `O=P(O)(NCCCl)NCCCl` [Palifosfamide], 1.17. `Cc1c(N[C@@H](c2nnc(-c3ccc(C#N)cc3)o2)[C@H](C)O)ccc(C#N)c1Cl` [Testolone]: the cell viability was found to be 1.21.

The compound `CC(=O)O[C@H]1[C@H]2O[C@]23[C@@H]2CC[C@@H]4C[C@@H](O)CC[C@]4(C)[C@H]2CC[C@]3(C)[C@H]1c1ccc(=O)oc1` [Cinobufagin] gave a cell viability of 0.142.

`C[C@]12CC[C@H](O)C[C@@H]1CC[C@@H]1[C@@H]2CC[C@]2(C)C(=O)CC[C@@H]12` [Epiandrosterone] returned a cell viability of 0.814. Compound `C[C@]12CC[C@H](O)C[C@H]1CC[C@@H]1[C@@H]2CC[C@]2(C)[C@@H](c3ccc(=O)oc3)CC[C@]12O` [Bufalin] displayed a cell viability of 0.101.

`C[C@]12CC[C@H](O)C[C@H]1CC[C@@H]1[C@@H]2CC[C@]2(C)[C@@H](c3ccc(=O)oc3)C[C@H]3O[C@]132` [Resibufogenin]: the cell viability stood at 1.07. In turn, `C[C@]12CC[C@H](O)C[C@H]1CC[C@@H]1[C@@H]2CC[C@]2(C)[C@@](O)(c3ccoc3)CC[C@]12O` [Rostafuroxin] displayed a cell viability of 0.988. The same measure for `Cc1c(C(=O)Nc2cccc(C(F)(F)F)c2)cc(-c2ccccc2)n1CCCN1CCOCC1`: 0.946; for `Cc1ccccc1-n1c(Cn2cnc3c(N)ncnc32)nc2cccc(C)c2c1=O`: 1.07. With `C=C1C2CC3(C1O)C1CC4C5(C)CCC(O)C4(C1N(CC)C5)C3CC2=O` (stereo unspecified) [Napellonine] the figure was 0.931. The same measure for `CCO[C@H]1O[C@@H]2O[C@@]3(C)CC[C@H]4[C@H](C)CC[C@@H]([C@H]1C)[C@@]24OO3` [Arteether]: 0.856; for `CC(=O)OC(C)(C)/C=C/C(=O)[C@](C)(O)[C@H]1[C@H](O)C[C@@]2(C)[C@@H]3CC=C4[C@H](C[C@H](O)C(=O)C4(C)C)[C@]3(C)C(=O)C[C@]12C` [Cucurbitacin B]: 0.146.

On to `COc1ccc2c(c1OC)CN1CCc3cc4c(cc3C1C2)OCO4` (stereo unspecified) [Tetrahydroberberine THB], for which the cell viability is 1.01. The same measure for `CC[C@@]1(O)C(=O)OCc2c1cc1n(c2=O)Cc2cc3ccccc3nc2-1` [(S)-(+)-Camptothecin]: 0.36; for `CCc1c2c(nc3ccccc13)-c1cc3c(c(=O)n1C2)COC(=O)[C@]3(O)CC` [7-Ethylcamptothecin]: 0.361; for `COc1ccc(/C=C/C=C2C(=O)NC(=O)NC2=O)cc1`: 0.972. With `N#C/C=C1/C=C[C@@H](O)[C@H](O)[C@H]1O[C@@H]1O[C@H](CO)[C@@H](O)[C@H](O)[C@H]1O` [Griffonin] the figure was 0.984; with `Clc1ccc([C@]23CNC[C@H]2C3)cc1Cl` [Amitifadine hydrochloride], 1.06. The same measure for `CC(=O)O[C@H]1CC[C@H]2[C@@H]3CCC4=CC(=O)CCC4=C3C=C[C@]12C` [Trenbolone acetate]: 1.15; for `N#C[C@H](O[C@@H]1O[C@H](CO[C@@H]2O[C@H](CO)[C@@H](O)[C@H](O)[C@H]2O)[C@@H](O)[C@H](O)[C@H]1O)c1ccccc1` [Amygdalin]: 0.879; for `N#Cc1nn(-c2c(Cl)cc(C(F)(F)F)cc2Cl)c(N)c1[S+]([O-])C(F)(F)F` (stereo unspecified) [Fipronil]: 0.905.

In the case of `CC1=C[C@H]2[C@@]3(O)[C@H](C)[C@@H](O)[C@]4(O)[C@H]([C@@H]3C=C(CO)C[C@]2(O)C1=O)C4(C)C` [Phorbol], the cell viability amounted to 0.999. The same measure for `O=C(/C=C/c1ccccc1)OC[C@H]1O[C@@H](O[C@@H]2OC=C[C@H]3[C@H](O)[C@@H]4O[C@]4(CO)[C@@H]23)[C@H](O)[C@@H](O)[C@@H]1O` [Picroside I]: 1.06.
